POLI inh: qHTS for Inhibitors of Polymerase Iota; Pol iota fluorescent replication assay, 10 min; Potency, µM (highest dose often 115 µM), for inactives: at the highest dose activity, negative = inhibition, actives largely listed as inhibitors; 390,000 tested, 1% active; AID 588590, 2011
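Pol iota at 10 nM preincubated 15 min with compounds at room temperature; reaction started with fluorescent substrate, 50 nM final. Fluorescence read kinetically at 0 and 10 min; buffer-only wells as negative control.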
Pol kappa inh: qHTS for Inhibitors of Polymerase Kappa. DNA polymerase kappa (Homo sapiens), Q9UBT6. purified Pol kappa, fluorescent DNA synthesis assay, 10 min. Potency, µM (highest dose often 107 µM), for the others: at the highest dose activity, negative = inhibition, hits mostly inhibitors. 400,000 tested, 0.53% active. AID 588579, 2011; also: % is scaled to controls: 0 for no effect and ±100 for the full control effect
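Kinetic fluorescence screen: compound preincubated 15 min RT with 10 nM enzyme; 50 nM substrate (final) initiates; reads at 0/10 min.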
WRN helicase inh: qHTS for Inhibitors of WRN Helicase; Bifunctional 3'-5' exonuclease/ATP-dependent helicase WRN (Homo sapiens), Q14191; WRN helicase unwinding, fluorescent forked duplex, kinetic; Potency, µM (doses to about 114 µM), without a hit: at the highest dose activity change, negative = inhibition, hits mostly inhibitors; 360,000 tested, 0.46% active; AID 651768, 2012; also: % is scaled to controls: 0 for no effect and ±100 for the full control effect; nearly all actives have a fitted effect of over 55% in size
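WRN at 20 nM final was preincubated with compound for 15 min at room temperature; reaction started with 100 nM forked duplex oligonucleotide carrying fluorophore and quencher plus 2 mM ATP (final). Unwinding followed kinetically by red fluorescence (ex 525/em 598 nm).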
FEN1 inhibitor: qHTS Assay for the Inhibitors of Human Flap endonuclease 1 (FEN1); 390,000 tested, 0.35% active; P39748; Recombinant FEN1 flap cleavage, fluorescence, 15 min; Potency, µM (doses to about 114 µM), for inactives: top-dose activity change, negative = inhibition, most hits filed as inhibitors; also: % is scaled to controls: 0 for no effect and ±100 for the full control effect; nearly all actives have a fitted effect of over 65% in size
Target sequence (P39748 whole entry, looked up): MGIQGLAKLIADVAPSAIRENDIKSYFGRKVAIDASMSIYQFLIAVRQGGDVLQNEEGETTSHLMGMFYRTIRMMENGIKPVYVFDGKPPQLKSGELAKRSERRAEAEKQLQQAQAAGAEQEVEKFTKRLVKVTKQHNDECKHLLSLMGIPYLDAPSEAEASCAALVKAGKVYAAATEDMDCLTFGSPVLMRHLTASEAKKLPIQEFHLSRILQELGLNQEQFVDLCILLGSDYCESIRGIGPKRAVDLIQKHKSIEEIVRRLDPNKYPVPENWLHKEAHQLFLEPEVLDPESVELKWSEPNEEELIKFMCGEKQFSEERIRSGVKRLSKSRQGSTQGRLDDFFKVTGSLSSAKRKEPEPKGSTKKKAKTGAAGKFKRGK
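Compounds are tested as a concentration series against 10 nM FEN1; after a 15 min room-temperature preincubation, 50 nM substrate starts cleavage, with plate reads at 0 and 15 min. Normalized responses are fitted by a Hill equation.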
POLB inh: qHTS Assay for Inhibitors of DNA Polymerase Beta. Pol beta primer extension/strand displacement, fluorescence kinetic. Potency, µM (highest dose often 114 µM), inactives show at the highest dose activity change, negative = inhibition, most hits filed as inhibitors. 340,000 tested, 1.3% active. AID 485314, 2010; also: % is scaled to controls: 0 for no effect and ±100 for the full control effect
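Homogeneous kinetic assay of primer extension and strand displacement by 10 nM Pol beta, preincubated 15 min at room temperature with compound before 50 nM substrate (final) was added. Read at 0 and 10 min; four-parameter Hill fit.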
POLH inh: qHTS for Inhibitors of Polymerase Eta. recombinant Pol eta, fluorescent DNA replication assay. DNA polymerase eta (Homo sapiens), Q9Y253. Potency, µM (top dose mostly 114 µM), for the others: at the highest dose activity change, negative = inhibition, usual class: inhibitors. AID 588591, 2011. 390,000 tested, 1.2% active; also: % is scaled to controls: 0 for no effect and ±100 for the full control effect
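Fluorescent replication assay: 50 nM final substrate added after a 15 min room-temperature compound preincubation with 10 nM enzyme. Signal taken at 0 min and again at 10 min.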
An asterisk follows results filed as active; ? = inconclusive; . = no result shown; ! = a repeat was not active; [ ] = another dose, or the depositor's remark. Only some compounds are listed: those with a hit (about 2.4% of all), similar ones and a draw of the others. Calls follow the shape of the dose curve; as a rule, active = well fitted curve in the direction sought with a large enough effect; inconclusive = small, poorly fitted or top-dose-only effect, or another doubt; inactive = no such curve, though single readings can be large; an effect the other way counts as inactive or inconclusive. Potency is read from the fitted curve at half-maximal effect.

SMILES	POLI inh	Pol kappa inh	WRN helicase inh	FEN1 inhibitor	POLB inh	POLH inh
C[C@@H](C1CC[C@@]2(O)C3=CC(=O)[C@@H]4C[C@@H](O)[C@@H](O)C[C@]4(C)[C@H]3CC[C@]12C)[C@H](O)CCC(C)(C)O (stereo not given in full)	27%	19%	.	4%	.	.
CCN1C(=O)C(=Cc2cc(C)n(C3CC3)c2C)C(=O)N(CC)C1=S	12%	-13%	-9%	-1%	0%	-15%
O=C(N/N=C/C1C(=O)NC(=S)N(c2ccccc2)C1=O)c1cc(Br)c(O)c(Br)c1 (stereo not given)	?	?	79µM*	-9%	?	?
C=CCN1C(=O)NC(=O)/C(=C/c2cccn2C)C1=O	?	-9%	-18%	-3%	2%	0%
Cc1cccc(N2C(=O)NC(=O)/C(=C/c3ccc(-c4ccc(C(=O)O)c(Cl)c4)o3)C2=O)c1	.	.	.	.	24%	.
CC(C)C[C@H](NC(=O)[C@H](CC(C)C)NC(=O)[C@H](Cc1ccccc1)NC(=O)[C@@H](N)Cc1ccc(O)cc1)C(=O)N[C@@H](CCCN=C(N)N)C(=O)N[C@@H](CC(N)=O)C(=O)N1CCC[C@H]1C(=O)O	.	12%[60.1 µM]	.	.	.	.
Cc1cccc(C(=O)Nc2nnc(SCC(=O)NCc3ccco3)s2)c1	30%	-3%	-1%	18%	.	-10%
CN1CCC2(CC1)C(C#N)=C(N)NC(S)=C2C#N	-12%	-22%	56µM*!	-23%	?	-16%
COc1ccc(/C=C/C=C2C(=O)NC(=S)NC2=O)cc1	?	-28%	45µM*	?	.	25µM*
O=c1[nH]c(=S)[nH]c(O)c1N=Nc1cc(S(=O)(=O)Nc2ccc(Cl)cc2)ccc1Cl	?	-25%	-7%	?	.	79µM*
CCCCn1c(NS(=O)(=O)c2ccccc2)c(C(=O)OCC)c2nc3ccccc3nc21	34%	-18%	-35%	-6%	-13%	?
C=C/C(=C/C(=O)C[C@H](C)C[C@@H](C)CC[C@H](O)[C@H](C)C(=O)C[C@@H](O)[C@H](C)[C@@H](C)OC(=O)C[C@@H](O)C1=C(C)C(=O)OC1=O)CC	.	4.7µM*	.	.	.	.
C[C@@H]1CO1	.	17%[60.1 µM]	.	.	.	.
CNS(=O)(=O)c1ccc(-c2ccc(C=C3C(=O)NC(=O)NC3=O)o2)cc1	22µM*	3%	?	?	?	-8%
N#C/C(=C\c1ccc(O)c(O)c1)C(N)=S	.	0.13µM*	.	.	.	.
Cc1ccc(N2C(=O)/C(=C/c3ccc(CN(CCC#N)S(C)(=O)=O)o3)C(=O)NC2=S)cc1	3.2µM*	18µM*	50µM*	35µM*	6.3µM*	2.2µM*
O=C1NC(=O)N(Cc2cccs2)C(=O)/C1=C/c1ccc(N2CCOCC2)cc1	118%	-7%	56µM*	5%	-6%	4%
O=C1NC(=O)[C@]2(Cc3ccccc3N3CCN(c4ccccc4)CC32)C(=O)N1c1ccccc1 (stereo not given in full)	?	?	-35%[57.1 µM]	-4%	-5%	45µM*
c1ccc(N2CCCC3(CCNCC3)C2)nc1	.	2%[60.1 µM]	.	.	.	.
CCCCCc1cc(O)c2c(c1)OC(C)(C)C1CC=C(C)CC21 (stereo not given)	.	-2%[19.4 µM]	.	.	.	.
[O]=[Sb]([OH])([OH])[c]1ccccc1	20µM*	25µM*	.	50µM*	.	.
CCCC(C)C1(CC)C(=O)NC(=S)NC1=O (stereo not given)	.	3%[60.1 µM]	.	.	.	.
C=CCSC1=N/C(=C\c2cc(OC)c3c(c2)OCO3)C(=O)S1	?	-21%	-22%	-17%	22µM*	?
O=Cc1c(C(=O)O)n(Cc2ccc(Cl)cc2)c2ccccc12	?	-16%	-19%	4%	?	50µM*
